Results: PubChem BioAssay AID1362 (SRMLSC, 2008)
About 4,000 (2.1%) of roughly 190,000 compounds were called active. Rule as the data show it: active = inhibition above about 58%; inactive = the rest, inconclusive results apart; tested in S. cerevisiae. What follows is part of a selection rich in actives, with near analogues and random picks from the rest.

Assay: growth inhibition of WT strain, primary screen, mitochondrial fusion inhibitor project, WT and mutant strains, chemical genetic (AID 1362)
Conditions: mitochondrial fusion phenotypic screen, at 10 µM
[1] = WT strain, growth inhibition, stronger effect = higher value

SMILES | inhibition [1] | inhibition (mutant strain inhibition) [%]
COP(=O)(OC)C(NC(=O)c1ccc(C)cc1)C(Cl)(Cl)Cl (stereo not given) | 3.22% (inactive) | 7.65
COP(=O)(NS(=O)(=O)c1ccccc1)OC | -9.16% (inactive) | -1.53
O=C(CN1CCCCC1)Nc1ccc(Br)cc1C(=O)c1ccccc1Cl | 74.3% (active) | 9.62
Cc1cc(C=C2C(=O)NC(=O)NC2=O)c(C)n1-c1ccncc1 | -0.16% (inactive) | -6.83
COc1ccccc1N=Nc1c(O)[nH]c(=S)[nH]c1=O | 4.7% (inactive) | 1.05
CCOC(=O)C1(CCc2ccccc2)CCN(Cc2ccco2)CC1 | 12.8% (inactive) | 4.98
CC1=CC(=Cc2sc3ccccc3[n+]2C)C=C(C)O1 | 65.7% (active) | 63.1
CC(c1ccccc1)(c1ccccc1)c1ccncc1 | 26.6% (inactive) | 19.3
CCCOC(=O)C1C2c3ccccc3C(c3ccccc32)C1C(=O)O (stereo not given) | -5.35% (inactive) | -6.76
CN1CCN(C(=S)SCC(=O)Nc2ccc(Cl)cc2C(=O)c2ccccc2)CC1 | 7.01% (inactive) | 6.59
O=C(OCCN1CCOCC1)C1(c2ccccc2)CCCC1 | 8.37% (inactive) | 10.3
O=C(Cn1c(=O)n(CC2CS2)c2ccccc21)N1CCCCC1 (stereo not given) | 0.43% (inactive) | -0.1
O=C(COC(=O)c1ccccc1)Nc1ccc(Cl)cc1C(=O)c1ccccc1 | 16.3% (inactive) | 10.6
CC(C(=O)Nc1ccc(Cl)cc1Cl)N1CC=C(c2ccccc2)CC1 (stereo not given) | 70.9% (active) | 1.22
O=C(CCN1CCCCC1)NCC(=O)Nc1ccc(Br)cc1C(=O)c1ccccc1 | 7.53% (inactive) | 1.33
